# High-throughput results deposited in PubChem BioAssay by National Center for Advancing Translational Sciences (NCATS).
# An excerpt weighted towards active compounds, which were near 7.4% of everything screened.
# Rab9 promoter act: qHTS Assay for Rab9 Promoter Activators; 2.8% of 320,000 active; Huh7 Rab9 promoter-luciferase reporter, luminescence, 24 h; AID 485297, 2010; Potency, µM (top dose mostly 9.22 µM), for the others: top-dose activation, negative = inhibition, most hits filed as activators; also: % of control where 0% means no effect; nearly all actives have a fitted effect of over 60% in size
#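 Huh7 reporter line, Rab9 promoter upstream of luciferase. Compound exposure 24 h at 37 °C in reduced-serum medium with 10% FBS. Read-out: luminescence.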
# SMN2 splice enh: qHTS Assay for Enhancers of SMN2 Splice Variant Expression; 2.8% of 210,000 active; Potency, µM (doses to about 46.1 µM), without a hit: at the highest dose activity change, positive = activation, actives largely listed as activators; HEK293 SMN2-luciferase splicing reporter, luminescence, 30-36 h; also: % of control where 0% means no effect; nearly all actives have a fitted effect of over 55% in size
#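 HEK293 cells carry an SMN2 minigene-luciferase reporter in which exon 7 inclusion puts luciferase in frame. Cells were seeded at 2000 cells/well, attached for 10-12 hours, then exposed to compounds for 30-36 hours at 37C before ONE-Glo luminescence.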
# NPC1 prom act: qHTS Assay for NPC1 Promoter Activators; 2.4% of 320,000 active; Potency, µM (top dose mostly 9.22 µM), without a hit: at the top dose activation, actives largely listed as activators; Huh7 NPC1 promoter luciferase reporter, 24 h; also: % of control where 0% means no effect; nearly all actives have a fitted effect of over 60% in size
#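 Compounds in DMSO were transferred onto Huh7 NPC1-luciferase reporter cells pre-incubated 2 h; after 24 h at 37 °C, Amplite reagent was dispensed and luminescence recorded 10 min later.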
# Luc counter: Counterscreen for Luciferase (Kinase-Glo TM) Inhibition | Luciferin 4-monooxygenase (Photuris pensylvanica), Q27757 | Kinase-Glo luciferase, ATP luminescence, 8 min | Potency, µM (top dose mostly 38.3 µM), for the others: at the top dose activity change, negative = inhibition, actives largely listed as inhibitors | 0.28% of 200,000 active | AID 1379, 2008; also: % is scaled to controls: 0 for no effect and ±100 for the full control effect; nearly all actives have a fitted effect of over 60% in size
#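 Substrate mix (final 50 mM imidazole pH 7.2, 50 mM KCl, 7 mM MgCl2, 10 uM ATP, 0.01% Tween 20, 0.05% BSA) plus pin-tool compound, then Kinase-Glo detection mix; 8 min ambient, luminescence read.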
# ELG1 genotox: qHTS screen for small molecules that induce genotoxicity in human embryonic kidney (HEK293T) cells expressing luciferase-tagged ELG1; HEK293T ELG1-luciferase reporter, luminescence, 16 h; Potency, µM (series often up to 46 µM), inactives show at the top dose activity change, positive = activation, hits mostly activators; 1.3% of 330,000 active; also: % of control where 0% means no effect; nearly all actives have a fitted effect of over 60% in size
#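 DMSO vehicle served as control against compound-treated ELG1-luciferase HEK293T cells; exposure lasted 16 hr at 37 °C and 5% CO2, followed by ONE-Glo luminescence detection after 30 min.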
# FLuc counter: qHTS profiling assay for firefly luciferase inhibitor/activator using purifed enzyme and Km concentrations of substrates (counterscreen for miR-21 project); Potency, µM (titrated, usually from 57.5 µM), for inactives: at the highest dose activity change, negative = inhibition, usual class: inhibitors; 6.9% of 360,000 active; Luciferin 4-monooxygenase (Photinus pyralis), P08659; purified FLuc, Km substrates, luminescence inhibition; AID 588342, 2011;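 also: plate controls were vehicle for no effect and reference inhibitor for full effect; nearly all actives have a fitted effect of over 55% in size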
# Target sequence (P08659 whole entry, looked up): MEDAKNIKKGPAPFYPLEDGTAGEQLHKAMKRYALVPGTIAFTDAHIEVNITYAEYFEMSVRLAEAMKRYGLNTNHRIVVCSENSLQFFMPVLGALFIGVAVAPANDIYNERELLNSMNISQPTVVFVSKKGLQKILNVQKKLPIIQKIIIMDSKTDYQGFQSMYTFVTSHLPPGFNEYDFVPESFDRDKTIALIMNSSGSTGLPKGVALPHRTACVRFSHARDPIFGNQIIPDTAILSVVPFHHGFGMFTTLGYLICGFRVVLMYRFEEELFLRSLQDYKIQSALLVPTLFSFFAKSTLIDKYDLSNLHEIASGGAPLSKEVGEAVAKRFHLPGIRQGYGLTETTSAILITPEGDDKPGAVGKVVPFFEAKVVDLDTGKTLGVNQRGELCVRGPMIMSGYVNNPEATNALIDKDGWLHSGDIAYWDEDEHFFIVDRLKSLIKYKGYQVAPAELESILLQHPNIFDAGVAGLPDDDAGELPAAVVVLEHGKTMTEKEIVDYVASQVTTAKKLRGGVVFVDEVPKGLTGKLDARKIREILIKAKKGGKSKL
#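 Biochemical qHTS of compounds, final roughly 60 µM downward over six points, against 10 nM purified firefly luciferase using Km concentrations of substrates (10 uM D-luciferin, 10 uM ATP) in Tris acetate pH 7.5 buffer; luminescence output.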
# Active calls of the source: *; ? = inconclusive; nt = not tested or not shown; [ ] = remark or other dose. Calls follow the shape of the dose curve; as a rule, active = well fitted curve in the direction sought with a large enough effect; inconclusive = small, poorly fitted or top-dose-only effect, or another doubt; inactive = no such curve, though single readings can be large; an effect the other way counts as inactive or inconclusive. Potency is read from the fitted curve at half-maximal effect.
SMILES,Rab9 promoter act,SMN2 splice enh,NPC1 prom act,Luc counter,ELG1 genotox,FLuc counter
O=C(Nc1ccc2c(c1)OCO2)OCc1ccccc1,1.3µM*,20µM*,1.6µM*,-15%,?,6µM*
CCOC(=O)c1[nH]c(=O)[nH]c1CNc1ccccc1C#N,4%,nt,-1%,nt,0%,-1%
CCOC(=O)CC1=NN(c2ccccc2)C(=O)/C1=C\c1ccc(N(C)C)cc1,-3%,16%[1.84 µM],-11%,-14%,3%,11µM*
O=C(NC1CCCC1)c1cc(-c2ccccc2O)on1,6%,nt,13%,nt,15µM*,4.8µM*
Cc1cc(O)c(C(=O)/C=C/c2ccccc2)c(=O)o1,0%,nt,2%,nt,-3%,19µM*
Cc1ccc(Nc2nc(CSc3nnc(-c4ccc(F)cc4)n3C)cs2)cc1,?,10µM*,?,2%,16%,1.3µM*
COc1ccc(NC(=O)/C(C#N)=C/c2ccc(-c3ccccc3C(=O)O)o2)cc1,17%,nt,23%,nt,7%,6.7µM*
COc1cc(OC)c(OC)cc1/C=N/NC(=O)c1ccc2nc[nH]c2c1,4%,nt,-1%,nt,-3%,11µM*
CCN1C(=O)[C@H]2[C@@H](c3ccc(Cl)cc3)N3C(=O)CN(CCOC)C(=O)[C@@]3(C)[C@H]2C1=O,-6%,nt,1%,nt,-1%,-1%
Oc1ccc(NCc2ccccc2OCc2ccccc2)cc1,-3%,-9%,-3%,0%,0%,?
COC(=O)c1ccc(O)cc1,-2%,nt,-4%,0%[39.9 µM],-6%,9%
Cc1ccc(C(=O)COc2ccccc2N2C(=O)c3ccccc3C2=O)cc1,?,20µM*,?,0%,?,-3%
N[C@@H](Cc1[nH]nc2ccccc12)C(=O)O,nt,1%[9.22 µM],nt,-2%[7.66 µM],nt,nt
COC(=O)c1sc(N2C(=O)C(O)=C(C(=O)c3ccc(C)o3)C2c2ccc([N+](=O)[O-])cc2)nc1C (stereo not drawn),1.8µM*,nt,3.5µM*,nt,?,19µM*
COc1ccccc1CCNC(=O)c1ccc(NC(=O)CC2SC(N3CCCCC3)=NC2=O)cc1 (stereo not drawn),-4%,nt,-2%,nt,0%,-14%
CSc1sccc1/C=C(/C#N)C(=O)c1ccco1,12%,nt,19%,nt,8%,15µM*
COCCOc1ccc(C(F)(F)F)cc1Nc1nc2ccccc2o1,-1%,10%,-2%,-2%,?,15µM*
Cc1nn(-c2ccc(F)cc2)c(Cl)c1/C=N/NC(=O)c1cccs1,2µM*,?,?,3%,17%,?
Cc1ccc(OCC(=O)c2cc(C)n(C3CC3)c2C)c([N+](=O)[O-])n1,2%,-8%,14%,-1%,12%,-18%
CNC(=S)SCCOc1ccc(C)cc1,4%,16%,1%,2%,0%,15µM*
CN1CCN(C(=O)CCCN2C(=O)/C(=C/c3ccc(Cl)cc3)SC2=S)CC1,-7%,nt,-2%,nt,-1%,-11%
Cc1cc(C)cc(NC(=O)c2ccc(S(=O)(=O)C(F)F)cc2)c1,2%,19%,2%,3%,2%,13µM*
COc1ccc(-c2nc3cc(NC(=O)COc4ccc(F)cc4)ccc3o2)cc1,nt,nt,nt,nt,nt,0%
COc1ccc(C(=O)N2CCN(S(=O)(=O)c3ccc4c(c3)OCCO4)CC2)cc1OC,2%,nt,-4%,nt,0%,4%
CCOc1ccc(S(=O)(=O)NNS(=O)(=O)c2ccc(C)cc2C)cc1,2%,nt,-4%,nt,0%,2%
SMILES,Rab9 promoter act,SMN2 splice enh,NPC1 prom act,Luc counter,ELG1 genotox,FLuc counter
CCC1CCCCN1C(=O)CSc1nnc(-c2ccc(Cl)cc2)o1 (stereo not drawn),1%,-45%,1%,1%,-5%,-15%
Nc1nc(CSc2ccc(Cl)cc2)nc(N2CCCCC2)n1,-6%,-6%,-2%,-2%,0%,?
COC(=O)c1ccc(NC(=O)CC(=O)Nc2ccc(C(=O)OC)cc2)cc1,-3%,nt,-2%,nt,2%,1%
O=C(c1cc(COc2c(F)cccc2F)on1)N1C[C@H]2CC[C@H]1C2,1.6µM*,nt,3.2µM*,nt,12µM*,12µM*
Cc1ccc(C)c(Cn2nnc(C(=O)Nc3ccc4c(c3)OCCO4)c2N)c1,?,nt,?,nt,4%,?
CCc1nnc(NS(=O)(=O)c2ccc(NC(=O)c3ccc(Br)cc3)cc2)s1,0%,nt,-6%,nt,0%,27µM*
COc1ccc(-c2cnnc(N/N=C/c3ccc(O)cc3)n2)cc1,18%,27%,0%,-3%,?,1.7µM*
O=C(Nc1ccc(F)cc1F)NC1CCCCCCC1,?,nt,?,nt,?,12µM*
N#Cc1c(NC(=O)CCCC(=O)O)sc2c1CCCCC2,?,1.3µM*,?,-3%,?,2.1µM*
Cc1cc(C)c(C)c(OCC(=O)O/N=C(\N)c2ccncc2)c1,-1%,nt,0%,nt,-5%,0%
Cc1cc(C(=O)COc2ccc(F)cc2Br)c(C)n1C,28%,13%,14%,1%,8%,21µM*
CCc1ccc(C(=O)CSc2n[nH]c(C)n2)cc1,?,5%,30%,0%,5%,21µM*
COc1ccc(Nc2nnc(C)c(=O)[nH]2)c(OC)c1,2%,nt,0%,nt,-2%,-2%
COc1ccc(-c2cccc(C(=O)Nc3ccc(C)cc3)c2)cc1,3%,-1%,-4%,-1%,0%,-18%
Cc1ccccc1NC(=O)CN1C(=O)S/C(=C\c2ccc(-c3cccc(C(=O)O)c3C)o2)C1=O,0%[1.84 µM],11µM*,14%,2%,9%,?
CCOC(=O)C1CCCN(C2=NC(=O)/C(=C/c3ccc(N(C)C)cc3)S2)C1 (stereo not drawn),5%,nt,26%,nt,6%,12µM*
CCc1c(-c2ccccc2)nc2sc3c(c2c1N)CCCC3,?,nt,26%,nt,-4%,1.7µM*
c1ccc(-c2n[nH]c(-c3ccccn3)n2)cc1,3.5µM*,11µM*,2µM*,-3%,?,12µM*
O=C(O)c1ccccc1-c1ccccc1C(=O)Nc1ccc2c(c1)CCC2,0%,nt,2%,nt,-1%,-12%
